The source of these data is PubChem BioAssay AID504725 (Broad Institute, 2011).

SMILES strings stand for the structures. Entries with a potency or affinity are not part of this list. Activity calls are given as the source filed them. The rule behind the calls is not given here.

For this test, the target named is KSHV LANA C-terminal domain (residues 932-1162) binding to LBS DNA (UniProt O40947). Kind of test: inhibitors of C-LANA binding to LBS DNA, dose response, biochemical, fluorescence polarization, cherry-picked samples (AID 504725). The settings on record: MBP-C-LANA / FAM-LBS DNA fluorescence polarization, percent change from plate compound-well median; series mostly up to 35 µM; activity change, negative = inhibition: at the top concentration.
Regarding `NNC(=S)Nc1ccc(S(=O)(=O)N2CCOCC2)cc1`, the “activity change, negative = inhibition” value was 3.24% (inactive).
To `O=C(O)CC1(CC(=O)NCc2ccncc2)CCCCC1` belongs 0.912% (inactive); to `O=c1[nH][nH]cc1C=Nc1ccc(Cl)cc1Cl`, 0.414% (inactive); to `O=C(COc1cccc(F)c1)Nc1nc(-c2cccnc2)cs1`, 3.12% (inactive).
`Cc1cc(NC(=O)CCC(=O)N(CCC(C)C)C(C(=O)NC2CCCC2)c2cccnc2)no1` (stereo not drawn): the “activity change, negative = inhibition” value was -2.56% (inactive).
Take `CCOC(=O)C(C)(C)N(Cc1ccccc1C)S(=O)(=O)c1ccc(Cl)c([N+](=O)[O-])c1`: the “activity change, negative = inhibition” value is -3.4% (inactive).
For `CC1CC(C)(C)NC(=S)N1CC(=O)N(C)Cc1ccccc1` (stereo not drawn) the value was -0.507% (inactive); for `C=CCn1c(C)cc(-c2csc(NC(=O)CCc3nc4ccccc4c(=O)[nH]3)n2)c1C`, 0.228% (inactive); for `Nc1nc(C(F)(F)F)cc(=O)[nH]1`, -6.46% (inactive).
To `CC(C)CN(C(=O)CSc1nncn1C)C1CCS(=O)(=O)C1` (stereo not drawn) belongs 0.323% (inactive).
Regarding `CC(Sc1ncccn1)C(=O)NNC(=O)c1cccc(Cl)c1` (stereo not drawn), the “activity change, negative = inhibition” value was -2.31% (inactive).
To `Nc1nc(-c2ccc(C(=O)O)cc2)cs1` belongs 0.41% (inactive); to `Cn1c(=O)c2c(nc(SCC(=O)NCc3ccc4c(c3)OCO4)n2Cc2ccc(Cl)cc2)n(C)c1=O`, 2.38% (inactive); to `O=C(CN1C(=O)NC2(CCCC2)C1=O)Nc1ccccc1-c1ccccc1`, -1.4% (inactive).
For the molecule `COc1cccc(OCCNc2ccc([N+](=O)[O-])cn2)c1`, the “activity change, negative = inhibition” value is 2.33% (inactive).
Turning to `Cc1sc2nnn(CC(=O)N3CCN(C(=O)c4ccco4)CC3)c(=O)c2c1C`, the “activity change, negative = inhibition” value was -1.77% (inactive).
As for `NC(=S)N/N=C/c1cn(CCC(=O)O)nc1-c1cccc(Br)c1`, the “activity change, negative = inhibition” value is 2.56% (inactive).
Consider `CCCn1c(SCC(=O)NCc2cccs2)nc2c1c(=O)n(C)c(=O)n2C`, for which the “activity change, negative = inhibition” value was 1.8% (inactive).
For the molecule `COc1ccc(NS(=O)(=O)c2cccc3ccccc23)cc1`, the “activity change, negative = inhibition” value is 1.39% (inactive).
For the molecule `COc1cc2c(cc1OC)CN(C(=O)c1ccc(S(=O)(=O)N3CCCC3)cc1)CC2`, the “activity change, negative = inhibition” value was 0.676% (inactive).
For `CCC(Sc1ncccc1C(=O)O)C(=O)N1CCCC1` (stereo not drawn) the value was 3.51% (inactive); for `FC(F)(F)c1nnc(-c2ccccc2)nc1N1CCCC1`, 1.81% (inactive).
To `O=c1c2cc(O)c(O)cc2oc2cc(O)c(C3OC(CO)C(O)C(O)C3O)c(O)c12` (stereo not drawn) belongs -17.7% (inactive); to `Cc1ccc(OCC(=O)O/N=C(\N)Cc2ccc([N+](=O)[O-])cc2)cc1C`, -1.26% (inactive).
For `COc1cc(OC)cc(-c2c(-c3ccsc3)c3cc(Br)ccc3n2C)c1` the value was -0.377% (inactive); for `CC[C@H](C)[C@H](NC(N)=O)C(=O)Nc1ccc(NC(C)=O)cc1`, 3.35% (inactive); for `CCC(C)[C@H](NC(=O)[C@@H]1Cc2ccccc2CN1)C(=O)Nc1ccc2c(c1)OCO2` (stereo partly drawn), 0.254% (inactive).
As for `COc1ccc(-c2csc(NC(=O)CSc3nc(C)nc4sc(C(=O)O)c(C)c34)n2)cc1`, the “activity change, negative = inhibition” value was -5.52% (inactive).
Take `Cc1ccc(NS(=O)(=O)c2ccc(C(=O)NCCCN3CCCC3=O)cc2)cc1`: the “activity change, negative = inhibition” value was 2.81% (inactive).
Turning to `COc1ccccc1CNC(=O)CCS(=O)(=O)c1cccs1`, the “activity change, negative = inhibition” value is 0.006% (inactive).
For `COc1ccc(CC(=O)O/N=C(\N)c2ccc(OC)cc2)cc1` the value was -0.538% (inactive); for `Cc1ccc(-c2nnn(CC(=O)NC3CCN(Cc4ccccc4)CC3)n2)cc1`, -2.48% (inactive).
For `CCNC(=O)COC(=O)c1cccc(Br)c1` the value was 0.804% (inactive).
To `CN1CCN(C(=S)c2ccc(N(C)C)cc2)CC1` belongs 1.86% (inactive); to `Cc1ccc(C(CC(=O)N2CCCCC2)c2ccccc2)c(O)c1C` (stereo not drawn), -6% (inactive).
For `COC(=O)C1=C(N)OC2=C(C(=O)CCC2)C1c1cccs1` (stereo not drawn), the “activity change, negative = inhibition” value is -1.63% (inactive).
To `CN(C)/C=N/c1nc2nccc(-c3ccc(Cl)cc3)n2n1` belongs 5.16% (inactive); to `O=c1c2c(nc3cc(-c4ccc(F)cc4)[nH]n13)CCC2`, 3.74% (inactive).
